Values joined by “and” are separate entries in the source; they are usually repeats but may differ in a detail not shown here. Identical values can stand only once. Active and inactive are the calls of the source. The calls were made as follows: active = hit-call score of the fitted dose curve at least 0.9, where 1 is the maximum; inactive = score below 0.9.
Read-out: CD38, CD38 (gene 952)
Assay: BSK_SAg_CD38: BioMAP Diversity Plus: SAg Assay for CD38 Biomarker Activity (AID 2283087)
Conditions: primary human HUVEC with PBMC; actives raise or lower the signal
Experimental: BSK_SAg is a cell-based, multiplexed-readout assay that uses umbilical vein endothelium and peripheral blood mononuclear cells, a human vascular primary cell co-culture, with measurements taken at 24 hours after chemical dosing in a 96-well plate.BSK_SAg_CD38 is one of 10 assay component(s) measured or calculated from the BSK_SAg assay. It is designed to make measurements of enzyme-linked immunosorbent assay, a form of binding reporter, as detected with fluorescence intensity signals by Enzyme-linked immunosorbent assay technology.Data from the assay component BSK_SAg_CD38 was analyzed into 1 assay endpoint. This assay endpoint, BSK_SAg_CD38, was analyzed with bidirectional fitting relative to DMSO as the negative control and baseline of activity. Using a type of binding reporter, gain or loss-of-signal activity can be used to understand changes in the signaling as they relate to the gene CD38. Furthermore, this assay endpoint can be referred to as a primary readout, because this assay has produced multiple assay endpoints where this one serves a signaling function. To generalize the intended target to other relatable targets, this assay endpoint is annotated to the cytokine intended target family, where the subfamily is other cytokine.
The levels of cell surface (or secreted, indicated by the prefix "s") biomarker endpoints were measured by ELISA. Overt cytotoxicity to cells in confluent adherent cultures (all systems other than the BT system) was assessed by measuring total protein levels using sulforhodamine B (SRB) staining in parallel cultures at the time of biomarker measurements, indicated as SRB endpoints. For proliferation assays for adherent cell types, individual cell types are cultured at sub-confluence and relative cell numbers quantified by SRB staining at time points optimized for each system (48 h: 3C and CASM3C systems; 72 h: BT and HDF3CGF systems; 96 h: SAg system). SRB was performed by staining cells with 0.1% SRB after fixation with 10% TCA and reading wells at 560 nm.Viability and proliferation of PBMC (T cells) was quantified by Alamar Blue reduction for the SAg and BT systems. For PBMC viability (referred to as PBMC Cytotoxicity within the assay endpoint names), cells were plated (75,000/well in a 96-well plate) and then chemical samples added for 1 h before addition of activators, SEB and TSST-1 (20 ng/mL final concentration each). Cells were incubated for 90 h. Then, Alamar Blue (20 uL/well) (Invitrogen, Cat DAL1100) was added for 6 h, and the plates were read with a fluorescence microplate reader at 546/580 nm (excitation/emission). For PBMC proliferation, cells were plated and activated as above but incubated for only 16 h prior to addition of Alamar Blue. Plates were read after 6 h.

**Q.** With `C#CCC1=C(C)C(OC(=O)C2C(C=C(C)C)C2(C)C)CC1=O` (stereo not given) as the compound, how does the AC50 read?
**A.** 33.7 µM (active)

**Q.** For `CCCCN(CC)c1c([N+](=O)[O-])cc(C(F)(F)F)cc1[N+](=O)[O-]`, which AC50 is on record?
**A.** 27.9 µM (active)

**Q.** How did the AC50 turn out when `CCC(CC)Nc1c([N+](=O)[O-])cc(C)c(C)c1[N+](=O)[O-]` was run?
**A.** 28.5 µM (active)

**Q.** How did the AC50 turn out when `COc1ccc(C(=CC(=O)N2CCOCC2)c2ccc(Cl)cc2)cc1OC` was run?
**A.** 17.4 µM (active)

**Q.** For `CC(C1CC1)C(O)(Cn1cncn1)c1ccc(Cl)cc1` (stereo not given), which outcome is on record?
**A.** inactive

**Q.** How did the AC50 turn out when `CCc1cccc(CC)c1N(COC)C(=O)CCl` was run?
**A.** 28.6 µM (active)

**Q.** With `COP(=O)(OC)C(O)C(Cl)(Cl)Cl` (stereo not given) as the compound, how does the outcome read?
**A.** inactive

**Q.** With `COc1cc(OC)nc(Sc2cccc(Cl)c2C(=O)O)n1` as the compound, how does the outcome read?
**A.** inactive

**Q.** For `CCOC(=O)CC(SP(=O)(OC)OC)C(=O)OCC` (stereo not given), which outcome is on record?
**A.** inactive

**Q.** `Nc1nc(N)nc(NC2CC2)n1` was tested. Which outcome did it give?
**A.** inactive

**Q.** For `CC(C)[C@H](C(=O)O[C@H](C#N)c1cccc(Oc2ccccc2)c1)c1ccc(Cl)cc1`, which outcome is on record?
**A.** inactive

**Q.** Which outcome does the source give for `CSc1nc(NC(C)C)nc(NC(C)C)n1` here?
**A.** inactive

**Q.** For `CNC(=O)ON=C(SC)C(=O)N(C)C`, which outcome is on record?
**A.** inactive

**Q.** For `CNC(=O)ON=C(C)SC`, which outcome is on record?
**A.** inactive

**Q.** For `CCCSP(=O)(OCC)SCCC`, which outcome is on record?
**A.** inactive

**Q.** Which outcome does the source give for `Cc1cc(C2CC2)nc(Nc2ccccc2)n1` here?
**A.** inactive

**Q.** With `CCCCOC(=O)[C@@H](C)Oc1ccc(Oc2ccc(C#N)cc2F)cc1` as the compound, how does the outcome read?
**A.** inactive

**Q.** Which AC50 does the source give for `O=[N+]([O-])c1cc(C(F)(F)F)c(Cl)c([N+](=O)[O-])c1Nc1ncc(C(F)(F)F)cc1Cl` here?
**A.** 1.35 µM (active) and 2.58 µM (active)

**Q.** How did the outcome turn out when `CCC(=O)Nc1ccc(Cl)c(Cl)c1` was run?
**A.** inactive

**Q.** Which AC50 does the source give for `CNc1cnn(-c2cccc(C(F)(F)F)c2)c(=O)c1Cl` here?
**A.** 9.82 µM (active)

**Q.** How did the outcome turn out when `CN(C)C(=O)Nc1cccc(C(F)(F)F)c1` was run?
**A.** inactive

**Q.** With `CSC1=N[C@@](C)(c2ccccc2)C(=O)N1Nc1ccccc1` as the compound, how does the AC50 read?
**A.** 14.3 µM (active)

**Q.** With `COP(=O)(NC(C)=O)SC` (stereo not given) as the compound, how does the outcome read?
**A.** inactive

**Q.** For `Nc1c(Cl)cc([N+](=O)[O-])cc1Cl`, which outcome is on record?
**A.** inactive

**Q.** With `CCOC(=O)COc1cc(-c2nn(C)c(OC(F)F)c2Cl)c(F)cc1Cl` as the compound, how does the outcome read?
**A.** inactive

**Q.** How did the outcome turn out when `O=c1ccc(=O)[nH][nH]1` was run?
**A.** inactive

**Q.** With `C[N+]1(C)CCCCC1` as the compound, how does the outcome read?
**A.** inactive

**Q.** For `CCOP(=O)(OCC)Oc1cc(C)nc(C(C)C)n1`, which outcome is on record?
**A.** inactive

**Q.** For `C=C(C)[C@H]1Cc2c(ccc3c2O[C@@H]2COc4cc(OC)c(OC)cc4[C@@H]2C3=O)O1`, which AC50 is on record?
**A.** 5.59 µM (active)

**Q.** For `COc1cccc(C(=O)NN(C(=O)c2cc(C)cc(C)c2)C(C)(C)C)c1C`, which outcome is on record?
**A.** inactive

**Q.** How did the AC50 turn out when `CCOP(=S)(OCC)Oc1ccc([N+](=O)[O-])cc1` was run?
**A.** 20 µM (active)

**Q.** With `CCOP(=S)(OCC)SCCSCC` as the compound, how does the outcome read?
**A.** inactive

**Q.** With `CCOP(=S)(OCC)OC(Cl)C(Cl)(Cl)Cl` (stereo not given) as the compound, how does the AC50 read?
**A.** 30.8 µM (active)

**Q.** `CC1(C(=O)Nc2ccc(O)c(Cl)c2Cl)CCCCC1` was tested. Which outcome did it give?
**A.** inactive

**Q.** How did the outcome turn out when `CC(COc1ccc(Oc2ccccc2)cc1)Oc1ccccn1` (stereo not given) was run?
**A.** inactive

**Q.** With `CCc1cnc(C2=NC(C)(C(C)C)C(=O)N2)c(C(=O)O)c1` (stereo not given) as the compound, how does the outcome read?
**A.** inactive

**Q.** For `CCOP(=O)(SC(C)CC)N1CCSC1=O` (stereo not given), which outcome is on record?
**A.** inactive

**Q.** How did the AC50 turn out when `C[Si](Cn1cncn1)(c1ccc(F)cc1)c1ccc(F)cc1` was run?
**A.** 29.9 µM (active)

**Q.** `Cc1ccn2nc(S(=O)(=O)Nc3c(F)cccc3F)nc2n1` was tested. Which outcome did it give?
**A.** inactive

**Q.** `CCNc1nc(Cl)nc(NC(C)(C)C#N)n1` was tested. Which outcome did it give?
**A.** inactive
